Laboratory results: PubChem BioAssay (NCATS)
Several values for one entry are separate records, joined by “and”; a condition that tells them apart may be missing. Equal values may be shown once. Records with an inconclusive call do not appear. More than one record can exist for a structure, and the calls need not agree. Activity calls are given as the source filed them. Calls follow the shape of the dose curve; as a rule, active = well fitted curve in the direction sought with a large enough effect; inconclusive = small, poorly fitted or top-dose-only effect, or another doubt; inactive = no such curve, though single readings can be large; an effect the other way counts as inactive or inconclusive.

Assays:
[1] = Viability qHTS for spleen associated tyrosine kinase inhibitor (SYKi) naive MV4-11 cells (AID 1963823); also: nearly all actives have a fitted effect of over 40% in size; also: potency is read from the fitted curve at half-maximal effect
Summary of the method: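 CellTiter-Glo luminescence, 10 min room-temperature incubation, gave viability. Cells: naive MV4-11 (500/well), treated 72 hr at 37 C, 5% CO2.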

[2] = Cellular viability qHTS for adrenocortical cancer (ACC) cell line SW-13 (AID 1963989); settings: SW-13 ACC cells viability, CellTiter-Glo, 48 h; activity (max response): stronger effect = lower value; also: nearly all actives have a fitted effect of over 65% in size; also: potency is read from the fitted curve at half-maximal effect;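 as to activity (max response): cells grown in serum-free medium with ITS supplement; % is scaled to controls: 0 for no effect and ±100 for the full control effect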
Summary of the method: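 Viability was read as CellTiter-Glo luminescence after 48 h compound treatment (up to 46 uM final) of SW-13 cells grown serum-free; titration curves were fit with a four-parameter logistic model to give IC50 and efficacy.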

[3] = Cellular viability qHTS for adrenocortical cancer (ACC) cell line NCI-H295R (AID 1963990); also: nearly all actives have a fitted effect of over 60% in size; also: potency is read from the fitted curve at half-maximal effect
Summary of the method: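 CellTiter-Glo ATP luminescence, read 48 h after compound addition, measured viability of NCI-H295R adrenocortical cells grown serum-free with ITS. Final concentrations spanned up to 46 uM. Data normalized to DMSO and doxorubicin, fitted for IC50 and maximal response.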

[4] = Quantitative highthroughput screen to assess conditional lethalithy of P12 Ichikawa cells grown in RPMI1640 with dialyzed fetal bovine serum (RPMI+ds) (AID 1963880); settings: Potency: P12-Ichikawa viability; also: nearly all actives have a fitted effect of over 35% in size; also: potency is read from the fitted curve at half-maximal effect;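 as to Viability: 100% = DMSO wells and 0% = empty wells on each plate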
Summary of the method: (§1)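 Each medium arm—HPLM with 10% dialyzed FBS, or RPMI1640 with 5 mM glucose and 10% untreated or dialyzed FBS—was screened against an 11-point, 3-fold compound titration for 48 h at 37 °C, with CellTiter-Glo luminescence as endpoint.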

[5] = Quantitative highthroughput screen to assess conditional lethalithy of SEM cells grown in Human Plasma-Like Medium with dialyzed fetal bovine serum (HPLM+ds) (AID 1963882); also: nearly all actives have a fitted effect of over 35% in size; also: potency is read from the fitted curve at half-maximal effect; as to Viability: series mostly up to about 46 µM
Summary of the method: as §1

[6] = Quantitative highthroughput screen to assess conditional lethalithy of SEM cells grown in RPMI1640 with unreated serum (RPMI+s) (AID 1963883); also: nearly all actives have a fitted effect of over 35% in size; also: potency is read from the fitted curve at half-maximal effect;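 as to Viability: 100% = DMSO wells and 0% = empty wells without cells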
Summary of the method: as §1

[7] = Quantitative highthroughput screen to assess conditional lethalithy of P12 Ichikawa cells grown in Human Plasma-Like Medium with dialyzed fetal bovine serum (HPLM+ds) (AID 1963879); settings: Potency: viability; also: series mostly up to about 46 µM; nearly all actives have a fitted effect of over 35% in size
Summary of the method: as §1

[8] = Quantitative highthroughput screen to assess conditional lethalithy of P12 Ichikawa cells grown in RPMI1640 with untreated serum (RPMI+s) (AID 1963881); settings: Potency: viability
Summary of the method: as §1

[9] = Quantitative highthroughput screen to assess conditional lethalithy of SEM cells grown in RPMI1640 with dialyzed fetal bovine serum (RPMI+ds) (AID 1963884)
Summary of the method: as §1

Q: For `COc1cc(C)c(Cc2cnc(N)nc2N)cc1OC`, which Potency [1] is on record?
A: Its Potency is “inactive”.

Q: What about the activity (max response) [2] of the same compound?
A: The activity (max response) was -2.95% (inactive).

Q: Which results are given for `CCCC(=O)OCOC(=O)C1=C(C)NC(C)=C(C(=O)OC)C1c1cccc(Cl)c1Cl` (centres undefined)?
A: Potency [1]: inactive; activity (max response) [2]: 6.2% (inactive)

Q: With `Oc1cccc2[nH]ccc12` as the compound, how does the Potency [1] read?
A: The Potency was 5.31 µM (active).

Q: And the activity (max response) [2]?
A: Its activity (max response) is 11.5% (inactive).

Q: For `C#C[C@]1(O)CC[C@H]2[C@@H]3CCC4=Cc5oncc5C[C@]4(C)[C@H]3CC[C@@]21C`, which Potency [1] is on record?
A: The Potency was 15 µM (active).

Q: And the activity (max response) [2]?
A: The activity (max response) was 0.351% (inactive).

Q: For `O=C(O)c1ccc(CCCc2ccc(OCCc3ccc(F)cc3)cc2)o1`, which Potency [1] is on record?
A: Its Potency is 5.17 µM (active).

Q: What about the Potency [2] of the same compound?
A: The Potency was 17.8 µM (active).

Q: For `CCCCCN(CCCCC)C(=O)C(CCC(=O)O)NC(=O)c1ccc(Cl)c(Cl)c1` (centres undefined), which Potency [1] is on record?
A: Its Potency is “inactive”.

Q: And the activity (max response) [2]?
A: The activity (max response) was 5.36% (inactive).

Q: For `COc1cc(Oc2ccnc3cc(OC)c(OC)cc23)ccc1NC(=O)NC(C)c1nccs1` (centres undefined), which Potency [1] is on record?
A: Its Potency is “inactive and 7.42 µM (active)”.

Q: What about the activity (max response) [2] of the same compound?
A: The activity (max response) was 0.628% (inactive).

Q: With `CCCCCCCCCCCC(=O)[O][Sn]([CH2]CCC)([CH2]CCC)[O]C(=O)CCCCCCCCCCC` as the compound, how does the Potency [1] read?
A: The Potency was “inactive”.

Q: What about the activity (max response) [2] of the same compound?
A: Its activity (max response) is 2.55% (inactive).

Q: For `CN(C)CCN(Cc1ccccc1)c1ccccn1`, which Potency [1] is on record?
A: Its Potency is “inactive”.

Q: What about the activity (max response) [2] of the same compound?
A: Its activity (max response) is -3.06% (inactive).

Q: With `CCN1CCC[C@H]1CNC(=O)c1c(OC)ccc(Br)c1OC` as the compound, how does the Potency [1] read?
A: Its Potency is 6.68 µM (active).

Q: What about the activity (max response) [2] of the same compound?
A: The activity (max response) was -0.795% (inactive).

Q: Which results are given for `CC[C@H]1OC(=O)[C@H](C)[C@@H](O[C@H]2C[C@@](C)(OC)[C@@H](O)[C@H](C)O2)[C@H](C)[C@@H](O[C@@H]2O[C@H](C)C[C@H](N(C)C)[C@H]2O)[C@](C)(O)C[C@@H](C)C(=O)[C@H](C)[C@@H](O)[C@]1(C)O`?
A: Potency [1]: inactive; activity (max response) [2]: 4.41% (inactive); Potency [3]: inactive

Q: For `Cc1ncc(CO)c(CO)c1O`, which Potency [1] is on record?
A: Its Potency is 3.76 µM (active).

Q: And the activity (max response) [2]?
A: Its activity (max response) is 1.35% (inactive).

Q: For `COC(=O)[C@H]1[C@H]2C[C@@H]3c4[nH]c5cc(OC)ccc5c4CCN3C[C@H]2C[C@@H](OC(=O)COc2ccc(OC)cc2)[C@@H]1OC`, which Potency [1] is on record?
A: Its Potency is “inactive”.

Q: What about the activity (max response) [2] of the same compound?
A: The activity (max response) was -9.25% (inactive).

Q: What does the source list for `O=C(Cn1ccnc1[N+](=O)[O-])NCc1ccccc1`?
A: Potency [1]: inactive; activity (max response) [2]: -1.05% (inactive)

Q: With `Cc1cc(Nc2cc(CN3CCOCC3)c3nc(C)c(Cc4ccc(Cl)cc4F)n3n2)n[nH]1` as the compound, how does the Potency [1] read?
A: Its Potency is 146 nM (active) and 148 nM (active).

Q: And the Potency [4]?
A: Its Potency is 7.43 µM (active).

Q: And the Potency [5]?
A: Its Potency is 1.66 µM (active).

Q: What about the Potency [6] of the same compound?
A: The Potency was 2.09 µM (active).

Q: What about the Potency [2] of the same compound?
A: Its Potency is 2.51 µM (active).

Q: And the Potency [3]?
A: Its Potency is 7.94 µM (active).

Q: For `C[C@]1(c2nc3c(C(N)=O)cccc3[nH]2)CCCN1`, which Potency [1] is on record?
A: Its Potency is “inactive”.

Q: And the Potency [7]?
A: The Potency was “inactive”.

Q: And the Potency [5]?
A: Its Potency is “inactive”.

Q: What about the activity (max response) [2] of the same compound?
A: Its activity (max response) is 7.65% (inactive).

Q: What about the Potency [3] of the same compound?
A: The Potency was “inactive”.

Q: For `CCn1c(=O)c2c(nc(C=Cc3ccc(OC)c(OC)c3)n2C)n(CC)c1=O`, which Potency [1] is on record?
A: The Potency was “inactive”.

Q: And the Potency [7]?
A: The Potency was “inactive”.

Q: And the Potency [4]?
A: The Potency was “inactive”.

Q: And the Potency [8]?
A: Its Potency is “inactive”.

Q: What about the Potency [5] of the same compound?
A: Its Potency is “inactive”.

Q: And the Potency [6]?
A: The Potency was “inactive”.

Q: What about the Potency [9] of the same compound?
A: The Potency was “inactive”.

Q: And the activity (max response) [2]?
A: Its activity (max response) is 1.29% (inactive).

Q: What about the Potency [3] of the same compound?
A: Its Potency is “inactive”.
